# An excerpt weighted towards active compounds, which were near 2.5% of everything screened.
# V-ATPase pH – yeast V-ATPase proton transport regulation by pHLuorin. 350,000 tested, 0.37% active. S. cerevisiae, pHLuorin cytosolic pH fluorescence. response, % at 10 µM; in the data active = response mostly above about 7.3%, no sharp cut-off; inactive = mostly below about 5.4%; note: actives read high
# Efflux pump inh – inhibitors of Candida antifungal efflux pumps expressed in yeast. S. cerevisiae Candida pump triplex, Nile Red efflux. inhibition, % at 10 µM. 330,000 tested, 0.44% active;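 active = plate passing quality check with inhibition over a set limit, or well fluorescence over plate mean plus 4 SD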;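 note: Nile Red retained in pooled yeast measured as flow cytometry median fluorescence; higher means more Nile Red kept so more efflux inhibition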
# Mot1-301 SUMO – blocks SUMOylation pathway, rescuing yeast Mot1-301 growth; S. cerevisiae Mot1-301 growth rescue, ATP luminescence, 38.5C; percent above DMSO median, 100 means doubled; growth rescue, % at 18.8 µM; 320,000 tested, 1% active; AID 2716;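 active = every valid replicate shows activation above 250% relative to neutral control wells; inactive = the rest, any valid replicate at or below 250%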
# AI-2 QS mod – modulators of Vibrio harveyi AI-2 quorum sensing system. Vibrio harveyi JMH597 AI-2 luminescence/OD600 ratio, 9 h; active compounds read low; strain lacks LuxN and CqsS sensors; 0 = neutral-control median. activity change, % at 7.5 µM. 300,000 tested, 0.4% active. AID 2094; in the data active = activity change below about -75%, passing the limit was not always enough;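 note: luminescence divided by OD600 gain over 9 h not by final OD600 alone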
# ATG4B inh – blocks human ATG4B protease cleavage of LC3 substrate | Q9Y4P1 | ATG4B cleavage of LC3-PLA2, NBD-HPC fluorescence, 1 h | inhibition, % at 8.33 µM | 340,000 tested, 0.51% active; in the data active = inhibition above about 40%
# Target sequence (Q9Y4P1 whole entry, looked up): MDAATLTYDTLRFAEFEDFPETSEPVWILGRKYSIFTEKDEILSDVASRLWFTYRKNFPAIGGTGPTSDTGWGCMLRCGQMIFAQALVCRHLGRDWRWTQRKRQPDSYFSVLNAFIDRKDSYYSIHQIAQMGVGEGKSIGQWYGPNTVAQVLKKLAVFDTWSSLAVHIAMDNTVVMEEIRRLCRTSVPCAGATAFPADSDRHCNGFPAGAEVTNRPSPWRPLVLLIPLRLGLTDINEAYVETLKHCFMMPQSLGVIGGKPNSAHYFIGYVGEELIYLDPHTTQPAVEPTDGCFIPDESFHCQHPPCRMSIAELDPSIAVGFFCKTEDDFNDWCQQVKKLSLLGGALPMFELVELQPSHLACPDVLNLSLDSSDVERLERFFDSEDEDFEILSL
# Mot1 SUMO dose – inhibits SUMO pathway, affecting Mot1-301 yeast growth. shares compounds with Mot1-301 SUMO. S. cerevisiae Mot1-301 galactose growth, ATP luminescence, 24 h; -100 = growth of slx-deleted rescue strain. growth activity, percent, % at 42 µM. 2,300 tested, under 10 active;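 active = Signal drops as the depositor expects, and the fitted half-maximal dose is no more than ten times the top valid tested dose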;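 note: more negative values mean stronger growth rescue toward the control strain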
# Numbers stand for hits; . = inactive; / = no result given; + = active, no number.
SMILES,V-ATPase pH,Efflux pump inh,Mot1-301 SUMO,AI-2 QS mod,ATG4B inh,Mot1 SUMO dose
COC(=O)c1ccc(Cn2cc(Cl)cn2)cc1,.,.,652,.,.,.
CCn1c(=O)c2ccccc2n2c(SCC(=O)N3CCc4ccccc4C3)nnc12,.,.,.,.,.,/
O=C(O)CN1C(=O)/C(=C\c2ccccc2OCc2ccc(Cl)cc2Cl)SC1=S,.,.,.,.,.,/
Cc1cc(NC(=O)C(C)SCC(=O)Nc2cc(C(F)(F)F)ccc2N2CCOCC2)no1 (configuration not stated),.,.,.,.,.,/
O=C(CC(c1ccccc1)c1ccccc1O)NCCN1CCOCC1 (configuration not stated),.,.,428.3,.,.,.
CCS(=O)(=O)N1CCN=C1SCc1ccc(F)cc1,.,.,.,.,.,/
CN(C)c1ccc(C(CNS(=O)(=O)c2ccc([N+](=O)[O-])cc2)N2CCOCC2)cc1 (configuration not stated),.,.,575,.,.,.
Oc1ccccc1-c1cc(C(F)(F)C(F)F)[nH]n1,.,.,872,.,.,.
O=C(CSc1nnc2ccccn12)NNC(=O)c1ccc(Cl)cc1,.,.,599,.,.,.
CC(=O)Nc1ccc(S(=O)(=O)Nc2cccc(-c3ccc4nncn4n3)c2)cc1,.,.,528,.,.,.
O=C(CCC(=O)OCC(=O)c1ccc(Br)cc1)Nc1cccc2cccnc12,.,.,429,.,.,.
O=C(Sc1ccc(Cl)cc1)c1ccccn1,.,.,.,.,.,/
CCN(C(=O)CSc1nnc(-c2ccncc2)n1Cc1ccccc1)C1CCS(=O)(=O)C1 (configuration not stated),.,.,.,.,.,/
CN(Cc1ccccc1)C(=O)c1ccc(NC(=O)Cc2ccc(NC(=O)C3CCCN(S(=O)(=O)c4cccc([N+](=O)[O-])c4)C3)cc2)cc1 (configuration not stated),.,/,/,/,.,/
O=C(O)c1ccc(S(=O)(=O)N2CCN(c3ccccn3)CC2)cc1,.,.,763,.,.,.
CC1=C(C(=O)OCC2CCCO2)C(c2ccc(Cl)cc2)NC(=O)N1 (configuration not stated),.,.,.,.,.,/
O=C(NNc1ccccc1)C(CCO)C(=O)NNc1ccccc1,.,.,404,.,.,.
CC1=C(C(=O)N2CCOCC2)C(c2ccc(O)cc2)NC(=S)N1 (configuration not stated),.,.,582.9,.,.,.
CC(C)C1=CC(=Nc2ccc(S(N)(=O)=O)cc2)C=C(C(C)C)C1=O,.,.,+,.,.,.
Nc1ccc(N2CCN(c3ccc(F)cc3)CC2)cc1,.,.,903,.,.,.
COc1ccc(NC(=O)Cn2c(=O)cnc3ccccc32)cc1S(=O)(=O)N1CCCCC1,.,.,427.9,.,.,.
Cc1ccc(C2CC(=O)Oc3cc(C)c(Br)c(C)c32)cc1 (configuration not stated),.,.,/,/,.,/
CCCn1c(=O)c2ccccc2n2c(SCC(=O)N3CCc4ccccc4C3)nnc12,.,.,433,.,.,.
COc1ccc(CCNc2oc(-c3ccc(OC)c(OC)c3)nc2C#N)cc1,.,.,.,.,.,/
COC(=O)C1CCCCN1C(=O)c1cc(COc2cccc3cccnc23)on1 (configuration not stated),.,.,.,.,.,/
SMILES,V-ATPase pH,Efflux pump inh,Mot1-301 SUMO,AI-2 QS mod,ATG4B inh,Mot1 SUMO dose
COc1ccc(-n2ccn3c(CCC(=O)N4CCN(c5cccc(C)c5C)CC4)nnc3c2=O)cc1,.,.,.,.,.,/
COc1ccccc1/C=C/C(=O)c1c2c(c(C)[nH]c1=O)CCCC2,.,.,.,.,.,.
Cc1cccc(NC(=O)CSc2cccc3cccnc23)c1,.,.,.,.,.,/
c1ccc2c(C[C@@H]3CNCCN3CCCCC3CCCCC3)cccc2c1,.,.,402,/,.,.
COc1ccc(Nc2cc(NCCCO)c([N+](=O)[O-])c3nonc23)cc1,.,.,382.4,.,.,.
CC1CCN(C(=O)CCC(=O)Nc2ccc([N+](=O)[O-])cc2)CC1,.,/,/,/,/,/
CCOC(=O)Cn1c(C)c(Br)c(=O)c2cccc(C)c21,.,.,+,.,.,.
CC(C)C[C@H]1CN=C(Nc2ccccc2)N1CCCC1CCCC1,.,.,.,.,.,/
COc1ccc(S(=O)(=O)Nc2ccccc2OC)cc1NC(=O)CC1CC2CCC1C2 (configuration not stated),.,.,.,.,.,/
NNc1nc2sc3c(c2c(=O)n1-c1ccccc1)CCCC3,.,.,639,.,.,.
Nc1[nH]c(=O)nc(Nc2ccccc2)c1N=O,.,.,.,.,.,/
COc1ccccc1CN1C(=O)CN(C2CCCCCC2)C(=O)C1c1ccc(F)cc1 (configuration not stated),.,.,.,.,.,/
Cc1ccc(-c2nc(CS(=O)(=O)CC(=O)NC3CCCCC3C)c(C)o2)cc1 (configuration not stated),.,.,699,.,.,.
CC(OC(=O)c1cnccn1)C(=O)c1ccccc1 (configuration not stated),.,.,433,.,.,.
Cn1cnc2nc[nH]c2c1=S,.,/,/,/,.,/
Cc1ccc(S(=O)(=O)NC2CC2)cc1[N+](=O)[O-],.,.,.,.,.,/
CSc1cccc(NC(=S)N2CCCN(Cc3ccccc3F)C2)c1,.,.,496,.,.,.
CCC1=Nc2cc(C(=O)NCc3ccco3)ccc2Sc2ccccc21,.,.,397,.,.,.
O=C(Cc1cccs1)NCc1ccccc1Br,.,.,.,.,.,/
CN1CCN(C(CNC(=O)C(=O)NC2CCCC2)c2ccc(F)cc2)CC1 (configuration not stated),.,.,.,.,.,/
CCN(CC)CCC(=O)N1c2ccccc2CCc2ccc(NC(=O)OC)cc21,.,.,.,.,.,/
O=S(=O)(CCN1CCCCC1)Oc1ccc(Cl)cc1Cl,.,.,921.7,.,.,.
CCOC(=O)C1CCN(C(=O)c2sccc2Cl)CC1,.,.,567,.,.,.
CS(=O)(=O)N1CCC(Oc2cccc(C(=O)NCCCOc3cccnc3)c2)CC1,.,.,.,.,.,/
COC(=O)c1ccccc1NC(=O)NC1CCCC1,.,.,.,.,.,/
SMILES,V-ATPase pH,Efflux pump inh,Mot1-301 SUMO,AI-2 QS mod,ATG4B inh,Mot1 SUMO dose
CC(OC(=O)c1cc(=O)c2cc(Cl)ccc2o1)C(=O)N1CCCC1 (configuration not stated),.,/,/,/,.,/
CCOc1ccc(NC(=O)CN(C)Cc2cc(=O)n3c(-c4ccccc4)csc3n2)cc1OCC,.,.,.,.,.,/
O=C(O)c1ccccc1S(=O)(=O)CC(=O)N1CCCCC1,.,.,.,.,.,/
COc1ccc(NC(=O)c2ccccc2NC(=O)NC2CCCCC2)cc1,.,.,521.9,.,.,.
Cc1cc(NC(=O)COC(=O)C2CC(=O)N(c3ccccc3)C2)no1 (configuration not stated),.,.,.,/,.,/
COc1ccc(/C=C/C(=O)Nc2ccc(S(=O)(=O)Nc3onc(C)c3C)cc2)cc1OC,.,.,.,.,.,/
